Compound activity: PubChem, Sanford-Burnham Center for Chemical Genomics
TIM10 inh: inhibits growth of TIM10 yeast strain | S. cerevisiae TIM10 strain growth, BacTiter-Glo luminescence, 24 h | inhibition, % at 10 µM | 330,000 compounds, 1.4% hits | AID 463195;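 active means inhibition of 40% or more at the single tested concentration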;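 further: wild-type TIM10 isogenic control strain grown at permissive 25 °C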
tim23-1 inh: inhibits growth of tim23-1 mutant yeast | S. cerevisiae tim23-1 growth, BacTiter-Glo luminescence, 24 h | inhibition, % at 20 µM | 330,000 compounds, 1.3% hits;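 active means growth inhibition of the mutant yeast at or above 50%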;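 further: temperature-sensitive mutant grown at 25 °C; plate controls were DMSO-treated mutant yeast for no effect and medium wells lacking yeast for full effect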
tim10-1 inh: growth inhibitors of tim10-1 mutant yeast | inhibition, % at 20 µM | S. cerevisiae tim10-1 ts strain growth, BacTiter-Glo, 24 h | 330,000 compounds, 2.2% hits;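 active means inhibition of at least 40%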;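 further: mutant grown at 25 °C; 0% = DMSO wells with yeast and 100% = wells holding no yeast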
MPTP block: inhibitors of mitochondrial permeability transition pore. isolated mouse mitochondria, Ca2+ swelling absorbance, 30 min. inhibition, % at 10 µM. 360,000 compounds, 1.4% hits. AID 602449;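 active means inhibition of 50% or more, scaled per plate between neutral and stimulator controls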;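 further: 0% = DMSO wells given calcium and 100% = 1 mM EGTA wells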
Mdm2 MdmX PPI: disrupts the human Mdm2-MdmX interaction; O15151+Q00987; SaOS-2 split-luciferase Mdm2/MdmX complementation, luminescence; inhibition, % at 8 µM; 330,000 compounds, 3% hits;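 active means inhibition of at least 50% at 8 µM in the primary screen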
Target sequence (O15151 whole entry, looked up): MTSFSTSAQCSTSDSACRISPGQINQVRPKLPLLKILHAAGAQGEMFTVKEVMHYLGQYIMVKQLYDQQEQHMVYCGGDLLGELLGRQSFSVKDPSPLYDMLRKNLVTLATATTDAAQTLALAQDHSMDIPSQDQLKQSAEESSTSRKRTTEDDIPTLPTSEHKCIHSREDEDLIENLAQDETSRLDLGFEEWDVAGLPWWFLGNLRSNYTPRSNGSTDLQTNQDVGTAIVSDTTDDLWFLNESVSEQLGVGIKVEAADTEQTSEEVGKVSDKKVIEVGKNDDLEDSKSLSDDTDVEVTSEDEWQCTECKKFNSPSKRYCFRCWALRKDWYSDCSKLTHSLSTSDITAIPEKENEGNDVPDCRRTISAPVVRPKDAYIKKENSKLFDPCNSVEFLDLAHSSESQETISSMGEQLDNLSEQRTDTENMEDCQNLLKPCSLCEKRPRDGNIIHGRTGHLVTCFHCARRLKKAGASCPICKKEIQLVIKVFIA
Target sequence (Q00987 whole entry, looked up): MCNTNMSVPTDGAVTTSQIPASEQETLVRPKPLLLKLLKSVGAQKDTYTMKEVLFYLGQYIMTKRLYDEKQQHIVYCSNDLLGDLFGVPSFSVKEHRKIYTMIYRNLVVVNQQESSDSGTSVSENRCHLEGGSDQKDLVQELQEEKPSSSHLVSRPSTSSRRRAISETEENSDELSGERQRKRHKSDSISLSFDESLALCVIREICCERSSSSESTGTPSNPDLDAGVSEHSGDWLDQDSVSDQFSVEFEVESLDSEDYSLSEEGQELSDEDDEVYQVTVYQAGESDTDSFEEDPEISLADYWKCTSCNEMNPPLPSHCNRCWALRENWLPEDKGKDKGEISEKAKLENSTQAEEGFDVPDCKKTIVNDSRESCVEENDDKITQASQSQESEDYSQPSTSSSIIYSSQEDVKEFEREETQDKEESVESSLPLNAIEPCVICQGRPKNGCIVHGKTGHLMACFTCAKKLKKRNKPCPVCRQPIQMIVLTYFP
TIM10 conf: TIM10 yeast growth inhibition, confirmed | shares compounds with TIM10 inh | S. cerevisiae tim10 strain growth, BacTiter-Glo luminescence, 24 h | inhibition, % at 10 µM | 4,600 compounds, 63% hits | AID 463215;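 active means inhibition of yeast growth at or above a set limit in either of two replicates at 10 µM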;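 further: this counterscreen used the strain with wild-type TIM10; 0% = yeast with DMSO and 100% = medium wells lacking yeast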
* = called active by the depositor. Rows were chosen to be rich in hits. Some 6.3% of all compounds tested hit in one or more screens of this group.

Cc1ccc2c(C)c(C(=O)Nc3ccc(S(N)(=O)=O)cc3)oc2c1C was read as TIM10 inh 6, tim23-1 inh -7, tim10-1 inh 14, MPTP block 0 and Mdm2 MdmX PPI 18.
Screening N#C/C(=C/c1ccc(OCc2ccccc2)cc1)C(=O)NC1CCCCC1 returned TIM10 inh -11, tim23-1 inh 3, tim10-1 inh 17, MPTP block 2 and Mdm2 MdmX PPI -12.
`Fc1ccc(Nc2nc(N/N=C/c3ccco3)nc(N3CCCCC3)n2)cc1` gave TIM10 inh 40*, tim23-1 inh 41, tim10-1 inh 13, MPTP block 0, Mdm2 MdmX PPI 31 and TIM10 conf 22.
`CCOc1cccc(Cc2c[nH]c(=O)[nH]c2=O)c1` gave MPTP block -1.
For CSCCC(NC(=O)OCc1ccccc1)NC(=O)OCc1ccccc1 the results were MPTP block 1.
`COc1ccc2c(c1OC)C(=O)OC2Nc1nc2ccccc2s1` (stereo unspecified) gave TIM10 inh -16, tim23-1 inh -6, tim10-1 inh -19, MPTP block 0 and Mdm2 MdmX PPI 12.
O=C(c1cc(COc2ccc(F)cc2Cl)on1)N1CCCCCC1 was read as TIM10 inh -4, tim23-1 inh 49, tim10-1 inh 37, MPTP block -1 and Mdm2 MdmX PPI -158.
Screening O=C(CCc1nc2ccccc2s1)Nc1ccccc1 returned TIM10 inh 47*, tim23-1 inh 37, tim10-1 inh 12, MPTP block -1, Mdm2 MdmX PPI 1 and TIM10 conf 1.
Screening CCCCNC(=S)N/N=C/c1sccc1C returned TIM10 inh 59*, tim23-1 inh 43, tim10-1 inh 31, MPTP block 1, Mdm2 MdmX PPI 4 and TIM10 conf 47*.
Screening CCCC(=O)Nc1cc(C)c(NC(=O)c2cccs2)cn1 returned TIM10 inh 1, tim23-1 inh 16, tim10-1 inh -16, MPTP block 2 and Mdm2 MdmX PPI 9.
For COc1ccc(-n2cc(-c3ccc(OC)c(OC)c3)[nH]c2=S)cc1 the results were TIM10 inh 4, tim23-1 inh -3, tim10-1 inh 11, MPTP block 2 and Mdm2 MdmX PPI 17.
Screening COc1ccc(CNC(=O)C2CCN(S(=O)(=O)N3CCC(C)CC3)CC2)c(OC)c1 returned MPTP block 0.
O=C(/C=C/c1ccc2ccccc2n1)c1cc(Br)ccc1O was read as TIM10 inh 52*, tim23-1 inh 35, tim10-1 inh 34, MPTP block 1, Mdm2 MdmX PPI 14 and TIM10 conf 31*.
O=C(NC1CCCCC1)C(c1ccncc1)n1c(=O)c(-c2cc3ccccc3[nH]2)nc2ccccc21 (stereo unspecified) was read as MPTP block 2.
`Cc1nc(Nc2ccc3c(c2)OCCO3)c2oc3ccccc3c2n1` gave TIM10 inh 40*, tim23-1 inh 38, tim10-1 inh 31, MPTP block -3, Mdm2 MdmX PPI 11 and TIM10 conf 21.
Screening CCCC(=O)Nc1ccccc1Sc1ncnc2scc(-c3ccccc3)c12 returned TIM10 inh 47*, tim23-1 inh 47, tim10-1 inh 28, MPTP block -2, Mdm2 MdmX PPI 20 and TIM10 conf 51*.
Screening S=C(Nc1ccc2cn[nH]c2c1)Nc1ccc(Cl)cc1Cl returned TIM10 inh 14, tim23-1 inh 38, tim10-1 inh 0, MPTP block -2 and Mdm2 MdmX PPI -14.
Screening Cc1ccc(N2CCN(C(C(=O)Nc3c(C)cccc3C)c3cc4ccccc4o3)CC2)cc1 (stereo unspecified) returned MPTP block 0.
For Cc1cc(O)ccc1-c1cccc2nccn12 the results were MPTP block -1.
`CCOC(=O)C1=C(C)NC(=S)NC1c1ccc(-c2ccc(Cl)cc2)o1` (stereo unspecified) gave TIM10 inh 44*, tim23-1 inh 29, tim10-1 inh 29, MPTP block 9, Mdm2 MdmX PPI 28 and TIM10 conf 33*.
Screening COc1ccc([C@H]2CC(=O)C=C(/C=C/Cc3ccccc3)C2)cc1 returned TIM10 inh 47*, tim23-1 inh 48, tim10-1 inh 38, MPTP block 0, Mdm2 MdmX PPI 29 and TIM10 conf 47*.
`COc1ccc(CN(C)C(=O)c2ccc(NC(=O)CC3SC(N4CCCCC4)=NC3=O)cc2)c(OC)c1` (stereo unspecified) gave MPTP block 0.
Screening Cc1nn(-c2ccccc2)c(N)c1N=Nc1ccc(Cl)cc1 returned TIM10 inh 44*, tim23-1 inh 12, tim10-1 inh 34, MPTP block 5, Mdm2 MdmX PPI -123 and TIM10 conf 32*.
`CSc1nsc(N/N=C/c2ccc3c(c2)OCO3)c1C#N` gave TIM10 inh 17, tim23-1 inh 4, tim10-1 inh 22, MPTP block 1 and Mdm2 MdmX PPI -129.
Screening COCCNC(=O)CSc1cc(=O)n(C)c2cc(Cl)ccc12 returned TIM10 inh -29, tim23-1 inh 4, tim10-1 inh 12, MPTP block 1 and Mdm2 MdmX PPI 13.
Screening Cc1ccc2nc(CSc3nc(C)ccc3C#N)[nH]c2c1 returned TIM10 inh 61*, tim23-1 inh 35, tim10-1 inh 38, MPTP block -1, Mdm2 MdmX PPI -205 and TIM10 conf 48*.
For COc1ccc(-c2cc3nc(-c4ccccc4)cc(N4CCN(C(C)=O)CC4)n3n2)cc1 the results were MPTP block -2.
COC(=O)C1=C(C)N(c2ccccc2)/C(=C/c2cccs2)C1=O was read as TIM10 inh 51*, tim23-1 inh 35, tim10-1 inh 32, MPTP block -1, Mdm2 MdmX PPI 9 and TIM10 conf 35*.
Screening COc1cccc(-c2cc(C(=O)N3CCN(C(=O)c4ccco4)CC3)on2)c1 returned TIM10 inh 47*, tim23-1 inh 9, tim10-1 inh 1, MPTP block 0, Mdm2 MdmX PPI 10 and TIM10 conf 9.
For Cc1onc(-c2c(F)cccc2Cl)c1C(=O)Oc1ccccc1 the results were MPTP block 0.
Screening NNC(=S)Nc1ccc(C(F)(F)F)cc1Cl returned TIM10 inh 44*, tim23-1 inh 38, tim10-1 inh 31, MPTP block 2, Mdm2 MdmX PPI 8 and TIM10 conf 12.
Screening COc1ccc(S(=O)(=O)N2CCOC2CNC(=O)C(=O)NCc2ccc3c(c2)OCO3)cc1C (stereo unspecified) returned MPTP block -1.
Screening COCCNC(=O)/C(C#N)=C\c1ccc(CNC(=O)C(=O)Nc2ccc(C)c(C)c2)o1 returned TIM10 inh 5, tim23-1 inh 6, tim10-1 inh 18, MPTP block 1 and Mdm2 MdmX PPI -7.
